About 1,400 (61%) of roughly 2,300 compounds were called active. Roughly 7% stayed inconclusive and do not appear here. The rule behind the calls is not given here. The set was probably picked from earlier hits. The list is a sample of the results. Entries with a potency or affinity are not part of this list.
Target: FAD-linked sulfhydryl oxidase ALR (Homo sapiens) (UniProt P55789)
Assay: inhibitors of human ALR sulfhydryl oxidase, dose response, biochemical, H2O2 detection, luminescence, cherry-pick (AID 493248)
Conditions: purified ALR, DTT oxidation, H2O2 HRP-luminol luminescence; at 10 µM (top of the series)

Sequence of FAD-linked sulfhydryl oxidase ALR (Homo sapiens) (P55789 whole entry, looked up): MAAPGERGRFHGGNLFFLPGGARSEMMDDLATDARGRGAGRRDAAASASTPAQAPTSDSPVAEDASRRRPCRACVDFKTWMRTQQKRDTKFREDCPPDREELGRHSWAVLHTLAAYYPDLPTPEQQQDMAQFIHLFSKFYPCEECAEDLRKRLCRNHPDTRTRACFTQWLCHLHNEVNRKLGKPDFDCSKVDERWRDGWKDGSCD

Structure (SMILES)	activity change, negative = inhibition [%]
O=C(CNc1ccccc1)N/N=C/c1c[nH]c2ccccc12	-29.1
O=[N+]([O-])c1cccc(N/N=C/c2cccc(O)c2O)c1	-6.94
COc1ccc2nc3ccccc3nc2c1N	417
COc1ccc(Nc2nc(N)c3ccccc3n2)c(OC)c1	-5.05
Cn1c(CNc2ccc(F)cc2)nc2ccccc21	4.17
CCN1C(=O)c2cccc3c(N)ccc1c23	-69.8
Cc1ccc(S(=O)(=O)NCC(=O)NCC2CCCCC2)cc1C	18.2
Cn1c(=O)[nH]c(=O)c2c1[nH]c(=S)n2Cc1ccccc1	-58.1
Cc1cnc(C(=O)Nc2ccc(C(=O)N3CCCCC3)cc2)cn1	0.57
O=C(c1cc(-c2ccc(O)cc2)on1)N1CCCCCC1	-103
CC(C)(C)C(=O)NC1=NCCS1	-0.254
C/C(=N\NC(=O)c1csc2ccccc12)c1ccc(O)cc1	-107
COc1ccc(CNc2ccc(Br)cc2)cc1	-0.843
C/C(=N\Nc1ccccn1)c1ccc(OC(F)F)cc1	30.6
COc1cc(C(=O)n2nc(C)cc2C)ccc1O	108
CC(C)(C)NC(=O)C(Cc1ccccc1)NS(=O)(=O)c1ccc2c(c1)CCC(=O)N2 (centres undefined)	-98.2
COc1c(Cl)cc(C(=O)NN)cc1Cl	-36.3
Cc1ccc(-n2[nH]c(C)c(/C=N/NC(=O)c3ccc(O)cc3O)c2=O)cc1	-40.4
NNC(=O)c1cc(O)c(O)c(O)c1	8.57
CCCc1cc(=O)[nH]c(SCc2cccnc2)n1	-44.3
CC1(C)CN(c2ccccc2)N(C(=O)c2ccc(F)cc2)C1=O	-46.1
COc1cc(/C=N/O)cc(Br)c1OC	21.8
CCN(CC)CC(=O)c1ccc(-c2ccccc2)cc1	-34.7
CCc1ccccc1Nc1ccc(C(=O)O)cc1N	-23
Oc1ccc(-c2cnns2)c(O)c1	-104

Structure (SMILES)	activity change, negative = inhibition [%]
N[C@@H](Cc1ccccc1)c1nnc(SCc2ccccc2Cl)o1	-33.5
O=C(O)c1cc([N+](=O)[O-])c(Sc2nc3ccccc3[nH]2)c([N+](=O)[O-])c1	-46.4
COc1cccc(NC(=O)c2c([N+](=O)[O-])cnn2C)c1	-15.3
Nc1ccccc1C(O)(Cc1ccccc1)c1ccccc1 (centres undefined)	-3.4
Fc1ccccc1Nc1n[nH]c(=S)s1	-40.4
COc1cc(/C=N/Nc2ccc([N+](=O)[O-])cn2)cc(OC)c1O	-73.9
C=C(C)C(=O)Nc1ccc(NC(C)C)cc1	266
CC(Nc1ccccc1)c1cc(Cl)ccc1O (centres undefined)	-48.4
COc1ccccc1N(Cc1ccccc1)S(=O)(=O)c1cc(C(=O)O)ccc1Cl	-48.6
Cc1ccc2c(CN3CCC(C(N)=O)CC3)cc(=O)oc2c1C	-10.9
CN(C)Cc1c(O)ccc2c3c(c(=O)oc12)CCCCC3	148
Cn1ccnc1SCc1cn2ccccc2n1	-1.35
O=C(c1cc(-c2ccc(O)cc2)on1)N1CCN(c2ccccc2)CC1	418
S=c1[nH]ncn1NCc1ccc(Cl)cc1Cl	-23.3
Cc1cc(-c2n[nH]c(=S)n2/N=C/c2cccc([N+](=O)[O-])c2)n[nH]1	-55.9
COc1cc(/C=C2\SC(=S)N(NC(=O)c3cccnc3)C2=O)ccc1O	-97.7
Cc1nnc(Nc2ccc3c(c2)OCO3)c2ccccc12	20.5
Cc1csc2nc(CSc3ccc(Cl)cc3)cn12	-28.1
c1ccc(Nc2c(-c3ccco3)nc3ccccn23)cc1	-67
COc1ccc(-n2c(-c3ccc(OC)c(OC)c3)n[nH]c2=S)cc1	-27
CCN1CC(c2ccccc2)C(c2ccc(Cl)cc2)=N1 (centres undefined)	-26.4
O=C(Nc1cccs1)Nc1ccccc1Cl	-59.6
CN1c2ccccc2Sc2cc(N)ccc21	-71
CN(C)c1ccc(/C=N/OC(=O)Nc2ccccc2)cc1	-22.3
O=C(O)C1C(c2ccccc2)C(C(=O)Oc2ccc(O)cc2)C1c1ccccc1 (centres undefined)	-97.2

Structure (SMILES)	activity change, negative = inhibition [%]
Fc1ccc(CN2C3=NCCN3c3ccccc32)cc1	-38.3
CCCCN1C2=NC(c3ccccc3)CN2c2ccccc21 (centres undefined)	-14
COc1cc(NC(=O)CN2C(=O)C(c3ccccc3)=NC2(C)C)cc(OC)c1	-10
CCN(CC)S(=O)(=O)c1ccc(NC(=O)c2c(-c3ccccc3)noc2C)cc1	-1.33
COc1cc(/C=N\NC(=O)c2ccc(Cn3cc(Br)c([N+](=O)[O-])n3)o2)cc(OC)c1O	-36.4
CC(C)CC1(C(=O)O)NC(c2ccccc2O)C2C(=O)N(C(C)C)C(=O)C21 (centres undefined)	-7.77
COc1ccc(CN2C(=O)C3C4C=CC(C4)C3C2=O)cc1 (centres undefined)	24.9
COc1ccc(CNc2ccccc2)cc1Br	-3.19
COc1ccc(NCc2ccc3c(c2)OCO3)cc1Cl	-12.5
CCN(CC)c1ccc(NC(=O)CN2C(=O)CSc3ncccc32)c(C)c1	-11.2
Cc1cc2nc3ccc(N(C)C)cc3nc2cc1N	-98.1
CC1C/C(=N/NC(=O)c2cccc(F)c2)c2ccc(O)cc2C1 (centres undefined)	-63.8
CNC(=O)CN1C(=O)c2ccccc2S1(=O)=O	14
CCN1CCn2c3c(c4cc(C)ccc42)CCCC31 (centres undefined)	32.6
COc1ccc(-c2csc(Cc3nnc4n3CCCCC4)n2)cc1OC	-2.63
CCc1oc2ccccc2c1C(=O)c1cc(Br)c(O)c(Br)c1	-16.5
Cc1cccc(NNC(=O)C(=O)NNc2cccc(C)c2)c1	-2.1
COC(=O)c1c(N)sc2c1CC(C)(C)OC2	0.616
Cc1ccc(N(C)S(=O)(=O)c2cccc(C(=O)Nc3nnc(C4CC4)s3)c2)cc1	41.9
CCSc1nnc(NC(=O)C2CCCN(S(=O)(=O)c3cnc[nH]3)C2)s1 (centres undefined)	4.79
Cc1cc(C)cc(N(CC(=O)NCc2ccco2)S(=O)(=O)c2c(C)noc2C)c1	-11.1
Cc1cc(C(=O)Nc2nc3c(C)cccc3s2)c(C)o1	-29
COc1cccc(CNc2nc3ccccc3n2CCN2CCCCC2)c1	73.7
Cc1[nH]oc(=O)c1N=Nc1c(Cl)cccc1Cl	-48.5
O=S(=O)(c1cccs1)n1cnc2ccccc21	-2.54

Structure (SMILES)	activity change, negative = inhibition [%]
Cc1cc(Cc2ccc(N)c(C)c2)ccc1N	12.8
C=CCSc1nnc2c(n1)OC(c1ccco1)Nc1ccccc1-2 (centres undefined)	-91.3
COc1cc(C(=S)NC2CCCCC2)ccc1O	99.8
COC(=O)c1ccn(CC(=O)NC2CCCCC2)n1	-5.32
CSc1nnc(-c2ccncc2)n1CCCN1CCCC1=O	69.3
Cc1cc(C(=O)CN2C(=O)CCC2=O)c(C)n1Cc1ccccc1	-73.3
N#CCC(=O)Nc1ccc(C(=O)NCCc2c[nH]c3ccccc23)cc1	-21.6
CS(=O)(=O)N(CC(=O)NCc1ccccn1)Cc1ccc(Cl)cc1	128
COC(=O)[C@@H](N)Cc1ccc(O)c(O)c1	-110
Cc1cccn2cc(CNc3ccccc3)nc12	-7.4
CC(=O)Nc1cccc(NC(=O)c2cccc(-c3ccc(O)cc3)c2)c1	64.6
Cc1cc(C)n2nc(C(=O)N/N=C/c3ccc(O)cc3)nc2n1	-107
Nc1nnnn1/N=C/c1ccc(O)cc1	-84.1
S=c1[nH]nc(C2CCCCC2)n1/N=C/c1cccs1	-12.9
COc1cc(/C=N/N2C(=O)C3C4C=CC(CC4)C3C2=O)ccc1O (centres undefined)	-104
CC(=O)c1cc(CC=C(C)C)c(O)cc1O	11.5
Cc1cccc(C(=O)Nc2onc(C)c2C#N)c1	-51.1
O=C(Nc1nnc(-c2ccco2)o1)c1cccc(Cl)c1	-18.4
Cc1[nH]nc(-c2ccc(O)cc2O)c1-c1nc2ccccc2s1	368
CC(C)c1ccc(NC2CCCN(C(=O)CCN3CCCC3=O)C2)cc1 (centres undefined)	-61
O=C(CCc1ccncc1)N1CCCC(Nc2ccc(F)c(F)c2)C1 (centres undefined)	-11.3
COc1ccc(NC2CCCN(C(=O)Cn3ccc(C)n3)C2)cc1OC (centres undefined)	108
CC(C)N1C(=O)C2C(c3ccccc3O)NC(C)(C(=O)O)C2C1=O (centres undefined)	4.76
CCc1c(C(=O)NCc2cnn(C)c2)csc1C	-7.16
Cc1cccc(CSc2nn3c(=O)c(C)nnc3s2)c1	-99.2

Structure (SMILES)	activity change, negative = inhibition [%]
Cc1nc2ccc(S(=O)(=O)NC(C(=O)Nc3nccs3)C(C)C)cc2s1 (centres undefined)	-35.5
Cc1ccc(CNC(=O)C(NS(=O)(=O)c2ccc3nc(C)sc3c2)C(C)C)cc1 (centres undefined)	40.5
COc1ccc(NC(=O)CNS(=O)(=O)c2ccc3nc(C)sc3c2)c(OC)c1	-62.8
C/C(=N\NS(=O)(=O)c1ccc(Cl)cc1)c1ccc(O)cc1	-79.4
Cc1cc(NC(=O)Nc2cccc(C)c2C)no1	-49
CC(=O)Nc1cccc(N=NN2CCCCC2)c1	26.8
O=C(Nc1ccccc1N1CCCC1)c1cccnc1	-34.6
CC(=O)Nc1ccc(S(=O)(=O)NNC(=O)c2cccc(Cl)c2)cc1	-37.6
Cc1cc(NC(=O)c2ccoc2C)ccc1Br	-11.3
COc1ccc(S(=O)(=O)Nc2nc3ccccc3nc2Nc2cccc(C(=O)O)c2)cc1	-80.5
CCc1nnc(NS(=O)(=O)c2ccc(NC(=O)OC)cc2)s1	-99.5
Cc1nc2ccc(Br)cn2c1NC(C)(C)C	15.9
O=C1CSC(c2ccccc2)N1c1ccc([N+](=O)[O-])cc1 (centres undefined)	-50.9
COc1ccc(C2SCC(=O)N2Cc2ccccc2)cc1 (centres undefined)	-33.1
Cc1noc(NS(=O)(=O)c2ccc(NC(=O)CCN3C(=O)c4ccccc4C3=O)cc2)c1C	-21.6
O=C(O)CCCC(=O)N1CCN(c2nc(-c3ccccc3)c3ccccc3n2)CC1	-0.988
COc1ccc(N=C2C(=O)Nc3ccccc32)cc1	-24.8
Cc1ccc(N(C(=O)c2cccs2)C2C=CS(=O)(=O)C2)cc1 (centres undefined)	-56.3
COc1ccc(Nc2nccc(-c3cccc(N)c3)n2)cc1	-11.7
CC1CCC2(CC1)NC(=S)N(c1ccccc1)N2 (centres undefined)	-28.1
COC(=O)c1sccc1NC(=O)c1cc(C)on1	-8.04
COc1ccc(N2CCN(c3ncccn3)CC2)cc1	-8.28
Cc1nn(C)c(Nc2ccc(Br)cc2)c1Br	-46.2
Cn1c(CNc2ccc(O)cc2)nc2ccccc21	-101
